# AmpC inh det = Promiscuous and Specific Inhibitors of AmpC Beta-Lactamase (assay with detergent) | P00811 | purified AmpC, nitrocefin hydrolysis with detergent | Potency, µM (highest dose often 28.7 µM), for the others: at the highest dose activity change, negative = inhibition | 71,000 tested, 0.09% active | AID 584, 2007; active means well fitted curve in the direction sought with a large enough effect; inconclusive means small, poorly fitted or top-dose-only effect; further: on the % scale 0 is the no-effect control and ±100 the full control effect
# Target sequence (P00811 whole entry, looked up): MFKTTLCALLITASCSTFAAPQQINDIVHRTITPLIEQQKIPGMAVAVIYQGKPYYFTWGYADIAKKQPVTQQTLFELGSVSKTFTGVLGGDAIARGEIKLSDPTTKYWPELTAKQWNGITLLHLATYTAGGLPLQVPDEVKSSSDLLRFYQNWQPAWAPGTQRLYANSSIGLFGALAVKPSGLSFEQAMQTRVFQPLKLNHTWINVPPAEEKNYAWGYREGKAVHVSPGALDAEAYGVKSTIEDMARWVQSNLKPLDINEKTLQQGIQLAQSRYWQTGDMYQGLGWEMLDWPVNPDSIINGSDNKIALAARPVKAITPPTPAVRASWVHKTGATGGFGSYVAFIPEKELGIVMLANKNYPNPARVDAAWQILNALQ
#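 E. coli AmpC (5.3 nM) in 20 mM phosphate pH 7.0 with 0.01% Triton X-100, preincubated 15 min RT with compound; nitrocefin (2 uL of 800 uM stock) hydrolysis followed by 480 nm absorbance every 20 s over 4 min.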
# LT uptake inh = qHTS Assay for Anthrax Lethal Toxin Internalization; AID 912, 2007; Potency, µM (top dose mostly 40 µM), inactives show at the highest dose activity change, negative = inhibition, most hits filed as inhibitors; 70,000 tested, 0.67% active; Cells, anthrax lethal toxin internalization, FRET ratio (460/530); further: on the % scale 0 is the no-effect control and ±100 the full control effect; nearly all actives have a fitted effect of over 50% in size
# AmpC inh no det = Promiscuous and Specific Inhibitors of AmpC Beta-Lactamase (assay without detergent) | AmpC nitrocefin hydrolysis, absorbance 480 nm, no detergent | 71,000 tested, 1.8% active | Potency, µM (series often up to 28.7 µM), for the others: top-dose activity change, negative = inhibition; further: % of control where 0% means no effect
#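 AmpC, 20 mM phosphate pH 7.0; 15 min cpd preinc, RT; start with nitrocefin (800 uM stock); A480 kinetic read, 20 s intervals, 4 min. No-enzyme wells = negative control.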
# SmPrx2 inh = Schistosoma Mansoni Peroxiredoxins (Prx2) | S. mansoni Prx2 activity coupled to TGR/GSH (TGR is thioredoxin glutathione reductase), NADPH fluorescence loss, qHTS | Potency, µM | 65,000 tested, 0.07% active | Schistosoma mansoni peroxiredoxin 2 (Prx2)
#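 qHTS, coupled TGR/Prx2 format; 15 min compound preincubation at RT; reaction started with H2O2 (2.5 mM aliquot); kinetic NADPH fluorescence decrease, ex 365/em 450 nm.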
# An asterisk follows results filed as active; ? = inconclusive; · = no result shown; ! = not active in a repeat; [ ] = remark or other dose. Hits are enriched below; roughly 2.6% of the tested compounds scored in any of these assays. Unless noted, the call rests on the fitted dose curve. Potency means the concentration at half of the fitted maximal effect.
SMILES,AmpC inh det,LT uptake inh,AmpC inh no det,SmPrx2 inh
Cc1ccc(N2C(=O)c3ccccc3C2Nc2ccccc2F)nc1 (stereo not given),10.2%,?,3.98µM*[single pt active],>57
CC(=O)Nc1nc(-c2cccs2)cs1,-5.2%,3.7%,-3.8%,>57
COc1cccc(OC)c1C(=O)Nc1c(C)n(C)n(-c2ccccc2)c1=O,0.9%,-10.0%,4.1%,>57
CCN1CCN(C(=O)c2cc3c(-c4ccc(Cl)cc4)nn(C)c3s2)CC1,9.2%,4.6%,155.1%,>57
Nc1ccc(O)c(-c2nc3ccccc3s2)c1,7.0%,?,0.398µM*,>57
COc1ccc(S(=O)(=O)Cc2ccc(C(=O)NC3CCCC3)o2)cc1,14.9%,-8.6%,3.98µM*[single pt active],>57
O=c1cc(-c2cccc(O)c2)oc2c(O)c(O)ccc12,-7.9%,?,?,>57
COC(=O)N[C@H](c1ccccc1)[C@@]1(C)C[C@@H]1[C@@H](C)C(=O)Nc1ccc2ccccc2c1,-4.4%,10µM*,16.4%,>57
O=C1C2=C(Nc3cc([N+](=O)[O-])ccc3N2)O[C@@H]1c1c[nH]c2ccc(COc3ccccc3)cc12,-5.5%[5.75 µM],-13.5%[8 µM],4.7%[5.75 µM],>57
CO[C@@H](C)[C@](O)(C(=O)OC1=CCN2CC[C@H](O)[C@H]12)C(C)C,-2.8%,-16.3%,-2.6%,>57
COc1cccc2c1C(=O)c1c(O)c3c(c(O)c1C2=O)C[C@](O)(C(=O)CO)C[C@@H]3O[C@H]1C[C@H](N)[C@@H](O)[C@H](C)O1,-1.8%[5.75 µM],0.4%[8 µM],1.6%[5.75 µM],>57
CC1(C)O[C@H]2C[C@@H]3[C@H]4CCC5=CC(=O)CC[C@@]5(C)[C@]4(F)[C@@H](O)C[C@@]3(C)[C@@]2(C(=O)CCl)O1,0.3%[12.8 µM],7.9%[3.58 µM],53.9%[12.8 µM],>57
O=C(NC1CCCC1)C1CCCN(S(=O)(=O)c2cccc3cccnc23)C1 (stereo not given),13.8%,-14.2%,3.16µM*[single pt active],>57
Cc1c(C(=O)OCc2ccccc2)[nH]c2c1C(=O)CC(c1ccco1)C2 (stereo not given),0.8%,?,12.6µM*[single pt active],>57
O=c1cc(-c2ccc(O)cc2)oc2cc(O)cc(O)c12,5.9%,-17.1%,3.98µM*!,>57
CCCCCCNC(=O)c1c(O)c2ccccc2[nH]c1=O,2.0%,21.8%,12.6µM*,>57
CN[C@]1(C)[C@@H]2CC[C@@H](C2)C1(C)C,-1.0%,1.5%,3.1%,>57
Cc1noc(C)c1C(=O)Nc1nc(C23CC4CC(CC(C4)C2)C3)cs1,-2.6%,10µM*,0.3%,>57
COC(=O)c1ccc2c(c1)N(C)CCS2,12.4%,10.1%,3.98µM*[single pt active],·
O=C(O)C[C@@H]1CCCc2ccccc2[C@H]1O,1.4%,7.3%,-13.4%,>57
N#Cc1c(N)nc(N2CCCC2)c(C#N)c1-c1ccc(Cl)cc1,3.8%,1µM*,-15.9%,>57
CCOC(=O)Cc1csc(NC(=O)c2c(-c3ccccc3)noc2C)n1,-2.8%,-0.4%,24.1%,·
Nc1cccc(-c2nc3ccc(N)cc3s2)c1,-2.8%,?,3.6%,>57
Cc1ccc(OCC(O)CN2CCN(Cc3ccc4c(c3)OCO4)CC2)c(C)c1 (stereo not given),-4.1%,?,92.3%,>57
NCCO,4.5%,7.7%,-11.3%,·
SMILES,AmpC inh det,LT uptake inh,AmpC inh no det,SmPrx2 inh
CCOC(=O)c1c(C)n(C)c2ccc(OCC(O)Cn3nc(C)c(Br)c3C)cc12 (stereo not given),1.0%,10µM*,110.4%,>57
Cc1onc(-c2ccccc2)c1C(=O)Nc1ccc2c(c1)OCO2,4.1%,-12.6%,-6.3%,·
COc1ccccc1NC(=O)Cn1nnc(-c2ccccc2NC(=O)c2cccs2)n1,2.1%,-1.1%,7.94µM*,>57
C[C@@H]1C[C@@H]2[C@H]3CCC4=CC(=O)C=C[C@]4(C)[C@]3(Cl)[C@@H](O)C[C@@]2(C)[C@@]1(O)C(=O)CO,-1.8%,-9.8%,11.3%,>57
CN(Cc1ccccc1)c1oc(-c2ccco2)nc1C#N,-0.7%,10µM*,5.9%,>57
COc1ccc(OC)c(C2CC(=O)N3CN(c4ccccc4F)CSC3=C2C#N)c1 (stereo not given),11.6%,-7.0%,3.98µM*[single pt active],>57
COc1ccc(-c2nnc(SCC(=O)Nc3cccc(Cl)c3)o2)cc1,2.7%,1.3%,7.94µM*,>57
CCOC(=O)CSCc1nc(-c2ccc(Cl)cc2)oc1C,25.4%,?,3.98µM*[single pt active],>57
CN1CCN(CCCNC(=O)c2ccc(CS(=O)(=O)c3ccc(Br)cc3)o2)CC1,9.7%,-1.9%,21.9%,>57
Nc1c(Cl)cc(Cl)cc1Cl,9.7%,3.2%,-11.6%,·
COc1ccc(NC(=O)NCCCN2CCCCC2C)cc1 (stereo not given),-1.4%,0.7%,-7.3%,>57
CCCCNc1nc(N(C)c2ccccc2)nc(-n2ccnc2)n1,-2.9%,12.6µM*,28.2%,>57
CC1(C)Cn2c(nnc2-c2ccccc2)S1,-0.6%,-5.7%,-3.0%,>57
CCn1c(SCC(=O)c2cc(OC)ccc2OC)nnc1-c1ccncc1,-3.8%,·,31.2%,>57
O=C(O)Cc1cccnc1,-4.0%[5.75 µM],-0.8%[8 µM],-5.2%[5.75 µM],>57
COc1ccccc1CNc1ncnc2ccc(-c3ccccc3OC)cc12,7.9%,?,23.1%,>57
Oc1ccc(Cl)cc1Cc1cc(Cl)ccc1O,3.9%,15.8µM*,?,·
COc1ccc(Br)cc1C1CC(=O)N2CN(Cc3ccccc3)CSC2=C1C#N (stereo not given),9.5%,?,2µM*,>57
Nc1nc(-c2ccco2)nn1C(=O)CCc1ccccc1,-7.1%,9.0%,26.3%,>57
c1ccc(C(c2ccccc2)N2CC3(CCNCC3)C2)cc1,-3.1%,10µM*,35.7%,>57
O=C(COC(=O)C1CCN(S(=O)(=O)c2cccs2)CC1)c1cc2ccccc2o1,-1.6%,-7.5%,10µM*,>57
CCCCNc1nc(C)nc2c1nc(-c1ccccc1)n2C1CCN(Cc2ccccc2)C1 (stereo not given),9.9%,12.6µM*,96.1%,·
CN(C)C(=O)Cn1nc(-c2ccccc2)c2ccccc2c1=O,-3.2%,4.1%,10.6%,>57
COc1ccc(CC(=O)Nc2cccc(-c3nnc(-c4ccc(C)cc4)o3)c2)cc1OC,-3.5%,3.16µM*,75.8%,>57
COc1cc2c(cc1OC)-c1nnc(-c3cccs3)n1C(C)(C)C2,9.5%,-7.0%,3.98µM*[single pt active],>57
NC(=O)SCC(=O)Nc1ccc(Cl)c(Cl)c1,8.0%,-11.0%,5.01µM*,·

# Source: PubChem BioAssay (National Center for Advancing Translational Sciences (NCATS))
